# Source: PubChem
# Pf Dd2 inh: Plasmodium falciparum Dd2 growth inhibition; AID 1347417; P. falciparum Dd2 growth, SYBR Green, 72 h; Potency, µM (top dose mostly 28.9 µM), for the others: at the highest dose activity, negative = inhibition, most hits filed as inhibitors; 120,000 tested, 4.3% active; active means well fitted inhibition curve with a large enough effect;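 further: plate controls were DMSO vehicle for no effect and reference drug for full effect; nearly all actives have a fitted effect of over 65% in size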
#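 Infected erythrocytes (Dd2, 0.3% parasitemia, 2.5% hematocrit final) are added to compound in RPMI-1640/Albumax II medium, grown 72 h at 37C in low oxygen, then lysed with saponin/Triton-X containing SYBR Green and read by fluorescence.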
# * hit, by the source's call; i = inactive; [ ] = dose if it differs, or a comment. Many of the other results were omitted from the sample, so hits are more common in it than they were. Potency means the concentration at half of the fitted maximal effect.
SMILES,Pf Dd2 inh
Cc1ccc(-c2noc([C@@H]3CCCN3C(=O)c3ccccn3)n2)cc1,18.0%
COc1ccc(CCNS(=O)(=O)c2ccc3c(c2)c(=O)n(C)c(=O)n3C)cc1OC,-10.3%
O=C(COc1ccccc1)N(Cc1cccnc1)c1nc2ccc(Cl)cc2s1,-20.8%
COc1ccc(-c2nc(C3CC3)nc3c2CCN(Cc2ccc(NC(C)=O)cc2)CC3)cc1,8.91µM*
COc1ccc2[nH]cc(CCN=C(NC(=O)c3cccc(Cl)c3)Nc3nc(C)cc(C)n3)c2c1,8.91µM*
CN(C)c1ccc(CN2CCn3c(nnc3-c3ccncc3)C2)cc1,9.9%
COc1cccc(NC(=O)Cn2cc(C(=O)c3ccc(F)cc3)c(=O)c3cc(OC)ccc32)c1,-8.2%
Cc1cccnc1C(=O)N1C[C@@H](COc2ccccc2)[C@H](C(N)=O)C1,31.2%
Cc1nn(C)c2nc(-c3ccccn3)nc(NCc3ccc4c(c3)OCO4)c12,8.91µM*
CCOc1ccc(CN2CCC(N(C(=O)CC)C3CCOCC3)CC2)cc1,i
COc1cc2c(cc1OC)n(CC(=O)c1ccc(C)cc1C)c(=O)n1nc(CCn3nc(C)cc3C)nc21,56.1%
CCOc1ccc(NC(=O)C2CCN(c3nnc(C)c4c(C)n(-c5ccccc5)nc34)CC2)cc1,3.6%
CC(C)c1ccc(CC(=O)N2CCCc3ncc(C(=O)Nc4cccc(Cl)c4)cc32)cc1,12.6µM*
CCOC(=O)CNC(=O)c1ccc(-c2nn(C)c(=O)c3ccccc23)cc1,5.4%
CCOc1ccccc1CN1CCC2(CCN(C(=O)Cc3ccc(F)cc3)CC2)Oc2ccccc21,8.91µM*
Cc1c(CN(C)Cc2cccc3ncccc23)c(=O)n(-c2ccccc2)n1C,-3.9%
CCOC(=O)c1c(C)n(-c2ccccc2)c2ccc(OC(=O)COc3ccc(Cl)cc3)cc12,64.5%
N#Cc1cccc(C(=O)NC2CCN(C(=O)N3CC4CC(C3)[C@H]3CCCC(=O)N3C4)CC2)c1 (stereo partly drawn),i
NC(=O)N1CCCC(C(=O)NCCCn2nccc2C2CC2)C1 (stereo not drawn),-15.1%
CCOC(=O)c1sc(NC(=O)COc2ccccc2Cl)c(C(=O)OCC)c1C,11.8%
Cc1ccc(Nc2nnc(-c3ccc(C)c(S(=O)(=O)N4CCN(C)CC4)c3)c3ccccc23)cc1,7.94µM*
CN1CCN(Cc2nc(C3(O)CCN(C)CC3)cs2)CC1,4.3%[44.1 µM]
O=C(C[C@@H]1CCNC[C@@H]1Cc1cc(CN2CCOCC2)on1)N1CCN(c2ccccc2)CC1,5.6%
COc1ccc(CCNC(=O)c2ccc(Cn3c(=O)c4ccccc4n(Cc4cccc(C)c4)c3=O)cc2)cc1OC,12.3%
CCCCS(=O)(=O)NCCc1noc(-c2ccccc2)n1,-5.2%
SMILES,Pf Dd2 inh
CCCN(C(=O)COc1cc(=O)n(CC)c2ccccc12)c1ccc(C(C)C)cc1,43.2%
COc1ccccc1C(=O)N1CCCC(c2nnc3n2C(C(=O)O)CC3)C1 (stereo not drawn),i
Cc1cc(N2CCCCC2)nc2ccc(NC(=O)CCC(=O)N3CCN(c4ccccc4)CC3)cc12,-25.5%
COc1ccc(-c2nc(C)nc3c2CCN(CC2CCCCC2)CC3)cc1,i
CC(=O)NCCNC(=O)[C@H]1CN2CCC1C[C@@H]2Cn1cc(C(C)(C)C)nn1 (stereo partly drawn),14.6%[44.1 µM]
CN1CCc2c(sc(NC(=O)CSc3ccccc3)c2-c2nc3ccccc3s2)C1,11.2µM*
Cc1ccc(-c2cc(-c3ccc(=O)[nH]c3)c3cncn3c2)cn1,47.5%[44.1 µM]
COc1ccc(CCNC(=O)c2cccc(Nc3nc4ccccc4nc3-n3nc(C)cc3C)c2)cc1OC,-14.1%
CCNC(=O)O[C@@H]1CO[C@H]2[C@@H]1OC[C@@H]2Nc1nccc(-c2cccs2)n1,6.2%[44.1 µM]
O=C1NC2(CCN(Cc3ccc(C(F)(F)F)cc3)C2)Oc2ccccc21 (stereo not drawn),i
COc1ccccc1-n1nc(-c2c(C)nc3scc(CC(=O)NCc4ccco4)n3c2=O)cc1C,i
CCN(C(=O)CSc1nnc(-c2ccc(Cl)cc2)o1)c1ccccc1,5.2%
Cc1cc(C)c2nonc2c1S(=O)(=O)N1C[C@@H](N(C)C)[C@H](C(C)C)C1,11.2µM*
COc1cccc(NC(=O)c2sc3nc(C)c(C(=O)Nc4ccc(C)cc4C)c(-c4ccco4)c3c2N)c1,3.16µM*
CCc1ccc(NC(=O)N2C[C@@H](F)C[C@H]2C(=O)N2CCc3ccccc3C2)cc1,-22.4%
CCOC(=O)c1c(C)[nH]c(C)c1S(=O)(=O)NCC(=O)Nc1cc(C)ccc1OC,23.8%
COc1ccc(CNC(=O)C2CCN(Cc3nc(-c4ccc(Cl)cc4)oc3C)CC2)cc1,24.4%
CCN(C(=O)CSc1nc2ccccc2nc1Cc1ccccc1OC)c1ccccc1,-10.9%
